This passage reports Potency results from PubChem BioAssay (Tox21).

Unmarked numbers belong to inactive results. Records with an inconclusive call do not appear. Active and inactive are the calls of the source. Unless noted, calls follow the shape of the dose curve; as a rule, active = well fitted curve in the direction sought with a large enough effect in the repeat runs; inconclusive = weak or mixed curves; inactive = no such curve, though single readings can be large; an effect the other way counts as inactive or inconclusive.

The target of test [1] is Progesterone receptor (Homo sapiens) (UniProt P06401). Description: qHTS assay to identify small molecule antagonists of the progesterone receptor (PR) signaling pathway (AID 1346795; active = well fitted inhibition curve with a large enough effect in the signal ratio in the repeat runs, not every such curve was filed as active; the % refers to the signal ratio; also: potency is read from the fitted curve at half-maximal effect). The essentials:
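Inhibition of R5020-induced (1 nM final) beta-lactamase reporter signal in PR-UAS-bla HEK293T cells was scored by FRET fluorescence after overnight (16 hr) compound treatment.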

The nature of test [2]: qHTS assay to identify small molecule antagonists of the progesterone receptor (PR) signaling pathway - cell viability counter screen (AID 1346798). Also: nearly all actives have a fitted effect of over 50% in size. Also: potency is read from the fitted curve at half-maximal effect. The essentials:
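ATP content as viability readout: CellTiter-Glo luminescence, 30 min room temperature, in PR-UAS-bla HEK293T cells after 16 hr compound/R5020 treatment at 37C and 5% CO2.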
On the technique in general: Quantitative high-throughput screening tests each substance at several concentrations.

Test [3] is described as follows: qHTS assay to identify small molecule agonists of the progesterone receptor (PR) signaling pathway - cell viability counter screen (AID 1346799; calls by dose curve; also: nearly all actives have a fitted effect of over 45% in size; also: potency is read from the fitted curve at half-maximal effect). The procedure, abridged:
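Cytotoxicity in PR-bla HEK293T cells: 16 h compound, 37C; CellTiter-Glo added post-FRET read; luminescence after 30 min RT.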

Test [4] is described as follows: qHTS assay to identify small molecule antagonists of the TGF-beta/Smad signaling pathway - cell viability counter screen (AID 1346824). Also: nearly all actives have a fitted effect of over 50% in size. The essentials:
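SBE-bla HEK 293T cells, incubated overnight, then compound plus 0.25 ng/mL TGF-beta1 (stock added) for 5 hr at 37 C. Viability was read in the same wells by CellTiter-Glo luminescence after 30 min at room temperature.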

The nature of test [5]: qHTS assay to identify small molecule agonists of the TGF-beta/Smad signaling pathway - cell viability counter screen (AID 1346829). Also: top concentration of the series differs between compounds; nearly all actives have a fitted effect of over 45% in size. The procedure, abridged:
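HEK 293T SBE-bla line, 5 hr compound exposure at 37 C, multiplexed CellTiter-Glo viability read by luminescence.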

Test [6] can be described thus: qHTS assay to identify small molecule agonists of the TGF-beta/Smad signaling pathway (AID 1346859; active = well fitted activation curve with a large enough effect in the signal ratio in the repeat runs, not every such curve was filed as active; the % refers to the signal ratio; also: series mostly up to about 77 µM). The procedure, abridged:
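Stable Smad binding element-beta-lactamase HEK 293T cells; 5 hr compound exposure at 37 C under 5% CO2; 2 hr room-temperature substrate step; fluorescence excited at 405 nm, collected at 460 nm and 530 nm.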

Test [7] addresses Thyrotropin-releasing hormone receptor (Homo sapiens) (UniProt P34981). The test is described as follows: qHTS assay to identify small molecule antagonists of the thyrotropin-releasing hormone receptor (TRHR) signaling pathway (AID 1346877; active = well fitted inhibition curve with a large enough effect in the repeat runs, not every such curve was filed as active; also: series mostly up to about 51 µM). The procedure, abridged: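 Screening used HEK293 cells engineered with TRHR, with a brief 5 min room-temperature compound exposure preceding addition of TRH to 1 nM. The read-out was kinetic calcium-dye fluorescence, concentration-response from 15 doses in triplicate.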

For test [8] the target is unchanged. The test is described as follows: qHTS assay to identify small molecule agonists of the thyrotropin-releasing hormone receptor (TRHR) signaling pathway (AID 1346891; calls by dose curve;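 also: HEK293 cells expressing TRHR with calcium dye readout; series mostly up to about 58 µM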). The essentials: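 In 1536-format, 1500 TRHR-Hek293 cells per well grew 18 h, took up calcium dye for 2 h at 37 °C, received compound, and were read kinetically; 15-point titrations, triplicates.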

Test [9] can be described thus: Human pregnane X receptor (PXR) small molecule agonists, qHTS cell viability counter screen (AID 1346977). Also: nearly all actives have a fitted effect of over 50% in size. Also: potency is read from the fitted curve at half-maximal effect. The procedure, abridged:
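Readout is CellTiter-Fluor fluorescence from PXR-Luc HepG2 cells. Plated cells rested 5hr, then were treated with compounds for 24hr at 37C and 5% CO2, with reagent present during the last hour.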

Test [10] in a line: Caspase-3/7 induction in HepG2 cells by small molecules, qHTS assay (AID 1346978). Also: nearly all actives have a fitted effect of over 15% in size. Also: potency is read from the fitted curve at half-maximal effect. The procedure, abridged:
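Wild-type HepG2 cells, 2,000/well, settled 5 hr at 37 C and 5% CO2, then compound-treated for 17 hr; caspase-3/7 activity read by luminescent Caspase-Glo 3/7 after 30 min at room temperature.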

Sequence of Progesterone receptor (Homo sapiens) (P06401 whole entry, looked up): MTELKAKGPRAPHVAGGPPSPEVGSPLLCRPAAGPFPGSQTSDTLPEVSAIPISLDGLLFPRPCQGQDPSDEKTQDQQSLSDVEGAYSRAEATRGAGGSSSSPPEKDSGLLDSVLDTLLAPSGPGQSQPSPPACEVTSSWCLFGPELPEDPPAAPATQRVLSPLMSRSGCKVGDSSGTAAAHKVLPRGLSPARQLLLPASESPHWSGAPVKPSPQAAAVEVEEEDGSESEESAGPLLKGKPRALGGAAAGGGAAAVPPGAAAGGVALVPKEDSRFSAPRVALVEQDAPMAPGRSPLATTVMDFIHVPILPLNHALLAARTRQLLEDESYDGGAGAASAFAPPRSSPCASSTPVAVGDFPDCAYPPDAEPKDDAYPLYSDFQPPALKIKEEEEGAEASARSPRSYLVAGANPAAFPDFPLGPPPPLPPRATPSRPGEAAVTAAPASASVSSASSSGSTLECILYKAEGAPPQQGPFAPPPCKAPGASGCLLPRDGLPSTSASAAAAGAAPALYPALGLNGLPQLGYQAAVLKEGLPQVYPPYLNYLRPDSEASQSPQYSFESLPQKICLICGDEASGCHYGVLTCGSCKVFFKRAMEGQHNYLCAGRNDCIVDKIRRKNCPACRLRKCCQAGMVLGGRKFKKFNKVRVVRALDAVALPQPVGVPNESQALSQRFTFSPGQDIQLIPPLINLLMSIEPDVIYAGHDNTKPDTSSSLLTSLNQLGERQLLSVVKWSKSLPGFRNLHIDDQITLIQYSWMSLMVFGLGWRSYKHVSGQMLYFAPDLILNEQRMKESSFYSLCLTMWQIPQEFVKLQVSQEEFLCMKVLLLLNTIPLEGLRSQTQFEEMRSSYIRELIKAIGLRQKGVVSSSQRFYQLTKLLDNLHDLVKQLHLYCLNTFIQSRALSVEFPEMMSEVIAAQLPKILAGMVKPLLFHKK
Sequence of Thyrotropin-releasing hormone receptor (Homo sapiens) (P34981 whole entry, looked up): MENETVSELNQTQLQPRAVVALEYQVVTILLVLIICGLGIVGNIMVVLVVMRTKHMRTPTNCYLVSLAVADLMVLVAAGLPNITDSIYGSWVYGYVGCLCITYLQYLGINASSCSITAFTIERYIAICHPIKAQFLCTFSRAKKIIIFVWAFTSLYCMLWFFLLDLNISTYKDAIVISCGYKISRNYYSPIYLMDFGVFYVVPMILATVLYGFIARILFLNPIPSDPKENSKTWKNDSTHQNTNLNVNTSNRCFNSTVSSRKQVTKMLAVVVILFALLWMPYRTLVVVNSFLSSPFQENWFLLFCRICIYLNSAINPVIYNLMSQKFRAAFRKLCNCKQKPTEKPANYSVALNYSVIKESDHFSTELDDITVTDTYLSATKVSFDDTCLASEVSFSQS

For `C=CC/C=C/C/C=C/C/C=C/C`, the Potency result in [1], in [2], in [3], in [4], in [5] and in test [6] was “inactive” in each case. Besides, the Potency entry in [7], in test [8], in test [9] and in test [10] was “inactive” throughout.

Regarding `CCc1c(Br)c(Br)c(Br)c(Br)c1Br`, the Potency entry in [1], in test [2], in [3], in [4], in [5] and in test [6] was “inactive” each time. Further, the Potency entry in test [7], in [8], in test [9] and in test [10] was “inactive” each time.

With `COc1cccc(OC)c1O`, the Potency result in test [1], in [2], in test [3], in [4], in test [5] and in [6] was “inactive” each time. Besides, the Potency result in [7], in [8], in test [9] and in [10] was “inactive” in each case.

Take `CC(C)c1ccc(O)c(C(C)C)c1`: the Potency entry in [1], in [2], in test [3], in test [4], in [5] and in test [6] was “inactive” each time. Moreover, the Potency entry in test [7], in test [8] and in test [9] was “inactive” in each case. In addition, the Potency in [10] is 61.1 µM (active).

As for `Cc1occc1SSc1ccoc1C`, the Potency entry in test [1], in test [2], in test [3], in test [4], in test [5] and in test [6] was “inactive” each time. Moreover, the Potency result in test [7], in [8], in test [9] and in [10] was “inactive” in each case.

With `c1ccc2c(c1)CCC2`, the Potency result in [1], in [2], in [3], in test [4], in test [5] and in test [6] was “inactive” in each case. Further, the Potency result in test [7], in test [8], in [9] and in test [10] was “inactive” each time.

For the compound `CC(C)(C)C1=CC(=O)C=C(C(C)(C)C)C1=O`, the Potency entry in test [1], in [2], in test [3], in test [4], in test [5] and in test [6] was “inactive” throughout. Besides, the Potency entry in [7], in test [8], in test [9] and in test [10] was “inactive” throughout.

For `CCCCCCCCCCc1ccccc1`, the Potency entry in test [1], in test [2], in test [3], in test [4], in test [5] and in test [6] was “inactive” in each case. In addition, the Potency result in [7], in test [8], in test [9] and in test [10] was “inactive” in each case.

For `CCc1c(C(=O)O)c(=O)cnn1-c1ccc(Cl)cc1`, the Potency result in [1], in test [2], in test [3], in test [4], in test [5] and in test [6] was “inactive” throughout. For the same compound, the Potency entry in test [7], in test [8], in [9] and in test [10] was “inactive” in each case.

Turning to `Cc1cc(=O)[nH]c(=O)[nH]1`, the Potency result in [1], in test [2], in test [3], in test [4], in test [5] and in test [6] was “inactive” throughout. For the same compound, the Potency entry in test [7], in test [8], in [9] and in test [10] was “inactive” throughout.

Regarding `CC(C)(C)c1cc(CCC(=O)NCCCCCCNC(=O)CCc2cc(C(C)(C)C)c(O)c(C(C)(C)C)c2)cc(C(C)(C)C)c1O`, the Potency entry in [1], in test [2], in test [3], in [4], in test [5] and in [6] was “inactive” each time. Moreover, the Potency result in test [7], in [8], in [9] and in test [10] was “inactive” in each case.

In the case of `C/C=C/C=N/NC(=O)c1ccncc1`, the Potency result in [1], in test [2], in test [3], in [4], in test [5] and in test [6] was “inactive” throughout. For the same compound, the Potency result in test [7], in test [8] and in test [10] was “inactive” in each case.

On to `CO[Si](CCCNCCNCCN)(OC)OC`, for which the Potency entry in test [1], in [2], in test [3], in [4], in test [5] and in test [6] was “inactive” in each case. Also, the Potency result in [8], in [9] and in test [10] was “inactive” in each case.

Consider `CC(=O)C=O`, for which the Potency entry in test [1], in [2], in [3], in test [4], in test [5] and in [6] was “inactive” each time. The Potency result in [9] and in test [10] was “inactive” each time.

In the case of `OCCCc1cccnc1`, the Potency result in test [1], in test [2], in test [3], in test [4], in test [5] and in test [6] was “inactive” throughout. For the same compound, the Potency result in test [8], in [9] and in test [10] was “inactive” each time.

Regarding `c1cc2c3c(c1)ccc1cccc(c13)C2`, the Potency entry in [1], in test [2], in test [3], in test [4], in [5] and in [6] was “inactive” throughout. The Potency result in test [8], in [9] and in test [10] was “inactive” each time.

With `OCCCS`, the Potency entry in [1], in [2], in test [3], in test [4], in [5] and in test [6] was “inactive” each time. For the same compound, the Potency entry in [9] and in [10] was “inactive” throughout.

For the compound `CCCCCCCC(OC)OC`, the Potency entry in test [1], in [2], in [3], in test [4], in test [5] and in test [6] was “inactive” in each case. The Potency result in [7], in test [8] and in test [10] was “inactive” each time.

With `C/C=C/CO`, the Potency entry in [1], in test [2], in test [3], in test [4], in test [5] and in test [6] was “inactive” throughout. Further, the Potency entry in test [7], in test [8] and in test [10] was “inactive” throughout.

Take `Cc1cncc(C)c1`: the Potency entry in test [1], in test [2], in test [3], in test [4], in test [5] and in [6] was “inactive” throughout. The Potency entry in test [8], in test [9] and in test [10] was “inactive” throughout.

As for `CCCC(O)C(O)CO` (configuration not stated), the Potency result in test [1], in test [2], in [3], in test [4], in test [5] and in [6] was “inactive” throughout. Moreover, the Potency entry in test [7], in test [8] and in test [10] was “inactive” each time.

Take `Clc1ccc(C(Cn2ccnc2)OCc2c(Cl)cccc2Cl)c(Cl)c1` (configuration not stated): the Potency in test [1] is 4.22 µM (active); in test [2], 5.96 µM (active); in [3], 5.96 µM (active); in test [9], 23.7 µM (active). Besides, the Potency result in test [4], in test [5], in test [6] and in test [10] was “inactive” throughout.

Regarding `Cc1cn[nH]c1`, the Potency result in test [1], in test [2], in [3], in test [4], in test [5] and in test [6] was “inactive” throughout. Besides, the Potency entry in test [9] and in test [10] was “inactive” each time.

For the compound `CCCC(=O)OCC(COC(=O)CCC)OC(=O)CCC`, the Potency entry in [1], in test [2], in test [3], in test [4], in [5] and in [6] was “inactive” in each case. For the same compound, the Potency result in test [8], in test [9] and in [10] was “inactive” throughout.

Turning to `OCCC(O)CO` (configuration not stated), the Potency entry in [1], in test [2], in [3], in test [4], in test [5] and in [6] was “inactive” in each case. Besides, the Potency result in [7], in test [8] and in [10] was “inactive” each time.
